Inconclusive results are not listed. Activity calls are given as the source filed them. Unless noted, calls follow the shape of the dose curve; as a rule, active = well fitted curve in the direction sought with a large enough effect in the repeat runs; inconclusive = weak or mixed curves; inactive = no such curve, though single readings can be large; an effect the other way counts as inactive or inconclusive.
Key:
[1] = qHTS assay to identify small molecule antagonists of the estrogen receptor alpha (ER-alpha) signaling pathway using the BG1 cell line in the presence of 0.1 nM 17-beta-estradiol - cell viability counter screen (AID 1259241); also: nearly all actives have a fitted effect of over 40% in size; also: potency is read from the fitted curve at half-maximal effect
How it was run: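 Cytotoxicity counter-screen: live-cell protease activity measured by fluorescence (30 min reagent step) in the same wells. Cells were VM7Luc4E2 with endogenous ER-alpha and ERE-driven luciferase, treated 22 hr at 37C alongside 0.1 nM 17beta-estradiol final.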

[2] = qHTS assay to identify small molecule antagonists of the androgen receptor (AR) signaling pathway using the MDA cell line in the presence of 0.5 nM R1881 - cell viability counter screen (AID 1259242); also: nearly all actives have a fitted effect of over 45% in size; also: potency is read from the fitted curve at half-maximal effect
How it was run: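 Counter screen for cytotoxicity run in the same wells as the AR antagonist reporter screen: MDA-kb2 cells were treated 16 hr with test compounds and 0.5 nM R1881, then live-cell protease activity was measured by fluorescence.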

[3] = molecular target: Androgen receptor (Homo sapiens) (UniProt P10275); experiment: qHTS assay to identify small molecule antagonists of the androgen receptor (AR) signaling pathway using the MDA cell line in the presence of 0.5 nM R1881 (AID 1259243); also: nearly all actives have a fitted effect of over 50% in size; also: potency is read from the fitted curve at half-maximal effect
How it was run: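 Luciferase luminescence is the read-out: compounds are tested for suppressing 0.5 nM R1881-driven MMTV reporter activity in MDA-kb2 cells after 16 hr at 37C.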

[4] = molecular target: Estrogen receptor (Homo sapiens) (UniProt P03372); experiment: qHTS assay to identify small molecule antagonists of the estrogen receptor alpha (ER-alpha) signaling pathway using the BG1 cell line in the presence of 0.1 nM 17-beta-estradiol (AID 1259244); also: nearly all actives have a fitted effect of over 50% in size; also: potency is read from the fitted curve at half-maximal effect
How it was run: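 Cells: VM7Luc4E2, endogenous ER-alpha, 4x ERE-luc stable. Pre-culture 5 d, phenol red-free, charcoal-stripped FBS. Plated 24 h, compound + E2 0.1 nM final, 22 h 37C/5% CO2. Readout ONE-Glo luminescence.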

[5] = qHTS assay to identify small molecule phospholipidosis (PLD) inducers (AID 1259344; active = well fitted curve in the direction sought with a large enough effect; an effect the other way counts as inactive or inconclusive)
How it was run: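 Quantitative HTS in HepG2: compound plus LipidTOX Red dye for 24 h, paraformaldehyde fixation with Hoechst 33342, widefield high-content imaging; amiodarone as positive and DMSO as negative control.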

[6] = qHTS assay to identify small molecule HDAC inhibitors (AID 1259364); also: nearly all actives have a fitted effect of over 45% in size; also: potency is read from the fitted curve at half-maximal effect
How it was run: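 Luminescence from a cell-permeant luminogenic class I/II HDAC substrate reports endogenous deacetylase activity in intact HCT-116 cells treated with compounds for 2 h.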

[7] = qHTS assay to identify small molecule HDAC inhibitors - cell viability counter screen (AID 1259365); also: nearly all actives have a fitted effect of over 50% in size; also: potency is read from the fitted curve at half-maximal effect; as to activity change, negative = cytotoxicity: series mostly up to about 92 µM
How it was run: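 CellTiter-Glo luminescence (30 min, room temperature) reported viability after a 2 h compound exposure at 37 C. Cells: wild-type HCT-116, 1,500 per well, seeded the night before.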

[8] = qHTS assay to identify small molecule agonists of the sonic hedgehog signaling (Shh) pathway - cell viability counter screen (AID 1259366); also: nearly all actives have a fitted effect of over 50% in size; also: potency is read from the fitted curve at half-maximal effect
How it was run: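 Cytotoxicity counter screen: CellTiter-Fluor reagent added after 23 h compound exposure, then 1 h at 37C and fluorescence read. Cells were 3T3 Gli1-Luc, seeded 2,000 per well and dosed 4 h post-plating.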

[9] = qHTS assay to identify small molecule antagonists of the sonic hedgehog signaling (Shh) pathway - cell viability counter screen (AID 1259367); also: nearly all actives have a fitted effect of over 55% in size; also: potency is read from the fitted curve at half-maximal effect
How it was run: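 Seed 3T3 Gli1-Luc cells at 2,000 per well; incubate 4 hr; add compound in DMSO, then conditioned medium; incubate at 37C with 5% CO2; add CellTiter-Fluor after 23 hr; read fluorescence 1 hr later.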

[10] = qHTS assay to identify small molecule agonists of the sonic hedgehog signaling (Shh) pathway (AID 1259368; calls by dose curve;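 also: NIH/3T3-derived 3T3Gli1-Luc cells carrying a stable Gli1-driven firefly luciferase reporter; series mostly up to about 92 µM; nearly all actives have a fitted effect of over 15% in size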)
How it was run: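 3T3Gli1-Luc (NIH/3T3 clone, stable Gli1-Luc); 4 hr pre-incubation, then cpd in DMSO 24 hr, 37 C/5% CO2; luciferase reagent 30 min RT; luminescence.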

[11] = qHTS assay to identify small molecule antagonists of the sonic hedgehog signaling (Shh) pathway (AID 1259369; calls by dose curve; also: nearly all actives have a fitted effect of over 45% in size; also: potency is read from the fitted curve at half-maximal effect)
How it was run: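 3T3Gli1-Luc, conditioned-medium-stimulated, 24hr cpd, 37C/5% CO2; Gli1-driven firefly Luc luminescence after 30min RT with luciferase reagent. Cells plated 4hr before cpd.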

[12] = qHTS assay to identify small molecule agonists of the estrogen receptor beta (ER-beta) signaling pathway - cell viability counter screen (AID 1259380); also: nearly all actives have a fitted effect of over 30% in size; also: potency is read from the fitted curve at half-maximal effect
How it was run: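 HEK293T ER-beta-UAS-bla; 2% CS-FBS; 6 hr pre-plate, 16 hr cpd at 37C/5% CO2; LiveBLAzer read first, then CellTiter-Glo 30 min RT, luminescence.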

[13] = molecular target: Androgen receptor (Homo sapiens) (UniProt P10275); experiment: qHTS assay to identify small molecule agonists of the androgen receptor (AR) signaling pathway in the presence of an antagonist (AID 1259381; calls by dose curve; also: nearly all actives have a fitted effect of over 15% in size)
How it was run: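 MDA-kb2 cells, 3,000/well, rested 5hr at 37C/0% CO2 → nilutamide 3.0uM final or buffer → compounds, 15 conc. → 16hr at 37C → ONE-Glo, 30min RT → luminescence.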

[14] = qHTS assay to identify small molecule antagonists of the estrogen receptor beta (ER-beta) signaling pathway - cell viability counter screen (AID 1259382); also: nearly all actives have a fitted effect of over 55% in size; also: potency is read from the fitted curve at half-maximal effect;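 as to activity change, negative = cytotoxicity: HEK293T cells carrying ER-beta-UAS-bla reporter stimulated with estradiol; series mostly up to about 92 µM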
How it was run: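 Cells: ER-beta-UAS-bla HEK293T, 2,000/well, 2% CS-FBS, 6 hr settle. Cpd + E2 (1nM final), 16 hr, 37C/5% CO2. Bla FRET substrate 2 hr RT, then CellTiter-Glo 30 min RT, luminescence.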

[15] = qHTS assay to identify small molecule agonists or antagonists of the thyroid stimulating hormone receptor (TSHR) signaling pathway - wild type cell line counter screen (AID 1259384; calls by dose curve)
How it was run: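 Wild-type Hek293 cells, 800/well, 18 h at 37C, then compound with Ro20-1724 for 30 min RT. cAMP by HTRF (cAMP-d2/anti-cAMP cryptate), 1 h RT, fluorescence read. 15 concentrations, triplicates.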

[16] = molecular target: Estrogen receptor (Homo sapiens) (UniProt P03372); experiment: qHTS assay to identify small molecule agonists of the estrogen receptor alpha (ER-alpha) signaling pathway in the presence of an antagonist (AID 1259383; calls by dose curve; also: top concentration of the series differs between compounds; nearly all actives have a fitted effect of over 15% in size)
How it was run: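 VM7Luc4E2, endog. ER-alpha + 4×ERE-luc; charcoal-stripped FBS, phenol red-free, 5 d; 24hr plating; +10.0nM ICI-182,780 (final); cpds 15 conc, 22hr, 37C/5% CO2; ONE-Glo luminescence.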

[17] = qHTS assay to identify small molecule agonists of the androgen receptor (AR) signaling pathway in the presence of an antagonist - cell viability counter screen (AID 1259379);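 also: MDA-kb2 human breast cancer cells carrying an MMTV luciferase reporter; series mostly up to about 92 µM; nearly all actives have a fitted effect of over 25% in size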
How it was run: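 Cells: MDA-kb2 (MMTV-luc, AR and GR elements), 3,000/well, 5 hr settle. Added: nilutamide 3.0uM final, then compounds (15 conc.). Incubation: 16 hr, 37C, no CO2. Read-out: CellTiter-Fluor, 1 hr, fluorescence.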

[18] = molecular target: Thyrotropin receptor (Homo sapiens) (UniProt P16473); experiment: qHTS assay to identify small molecule antagonists of the thyroid stimulating hormone receptor (TSHR) signaling pathway (AID 1259385; calls by dose curve; also: nearly all actives have a fitted effect of over 20% in size)
How it was run: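 TSHR-HEK293 cells (800/well) plated 18 h, then compounds with Ro20-1724 and TSH at 1.5 ng/mL final, 30 min at room temperature. cAMP quantified by HTRF (cAMP-d2/anti-cAMP-cryptate, 1 h); 15 concentrations in triplicate.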

[19] = molecular target: Estrogen receptor beta (Homo sapiens) (UniProt Q92731); experiment: qHTS assay to identify small molecule agonists of the estrogen receptor beta (ER-beta) signaling pathway (AID 1259377; active = well fitted activation curve with a large enough effect in the signal ratio in the repeat runs, not every such curve was filed as active; the % refers to the signal ratio)
How it was run: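 Ratiometric beta-lactamase FRET read-out came after 2 h substrate loading at room temperature. It followed 16 h compound treatment at 37C of GripTite HEK293T cells carrying a UAS-bla reporter, plated in 2% charcoal-stripped FBS medium.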
% is scaled to controls: 0 for no effect and ±100 for the full control effect.

Sequence of Estrogen receptor (Homo sapiens) (P03372 whole entry, looked up): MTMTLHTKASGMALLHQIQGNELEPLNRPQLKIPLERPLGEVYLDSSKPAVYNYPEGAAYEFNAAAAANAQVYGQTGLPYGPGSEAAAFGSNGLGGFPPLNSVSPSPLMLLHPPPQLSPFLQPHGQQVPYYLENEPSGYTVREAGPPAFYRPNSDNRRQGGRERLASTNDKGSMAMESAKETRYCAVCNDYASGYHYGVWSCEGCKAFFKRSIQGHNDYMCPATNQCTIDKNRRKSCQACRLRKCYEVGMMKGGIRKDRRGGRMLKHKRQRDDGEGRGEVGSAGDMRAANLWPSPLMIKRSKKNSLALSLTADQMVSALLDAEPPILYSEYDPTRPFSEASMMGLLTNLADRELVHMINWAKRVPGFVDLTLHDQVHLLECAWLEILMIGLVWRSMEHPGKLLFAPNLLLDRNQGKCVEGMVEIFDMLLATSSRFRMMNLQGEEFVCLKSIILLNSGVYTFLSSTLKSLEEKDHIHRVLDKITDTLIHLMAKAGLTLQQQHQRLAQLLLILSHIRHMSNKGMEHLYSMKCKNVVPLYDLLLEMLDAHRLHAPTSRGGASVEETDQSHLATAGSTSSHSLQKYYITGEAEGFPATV
Sequence of Thyrotropin receptor (Homo sapiens) (P16473 whole entry, looked up): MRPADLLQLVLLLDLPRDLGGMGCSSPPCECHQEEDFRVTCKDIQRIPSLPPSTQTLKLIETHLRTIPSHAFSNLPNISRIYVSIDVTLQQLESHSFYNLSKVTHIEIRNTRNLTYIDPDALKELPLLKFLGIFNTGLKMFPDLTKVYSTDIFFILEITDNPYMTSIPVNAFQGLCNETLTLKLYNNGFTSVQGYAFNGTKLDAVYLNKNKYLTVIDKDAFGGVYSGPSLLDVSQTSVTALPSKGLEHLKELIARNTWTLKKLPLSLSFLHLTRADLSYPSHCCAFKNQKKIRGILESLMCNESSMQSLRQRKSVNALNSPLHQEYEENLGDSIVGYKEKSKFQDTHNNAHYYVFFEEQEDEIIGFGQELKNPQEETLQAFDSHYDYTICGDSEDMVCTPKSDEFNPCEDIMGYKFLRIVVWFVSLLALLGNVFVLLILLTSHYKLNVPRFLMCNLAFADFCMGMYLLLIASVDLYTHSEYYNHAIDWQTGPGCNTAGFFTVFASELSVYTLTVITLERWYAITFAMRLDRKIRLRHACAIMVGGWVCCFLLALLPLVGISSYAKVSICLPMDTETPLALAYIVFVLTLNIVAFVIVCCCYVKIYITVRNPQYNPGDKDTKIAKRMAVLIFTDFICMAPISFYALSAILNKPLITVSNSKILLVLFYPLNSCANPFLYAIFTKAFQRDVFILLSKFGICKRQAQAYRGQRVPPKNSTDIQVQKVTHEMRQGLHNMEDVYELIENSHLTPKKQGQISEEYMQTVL
Sequence of Androgen receptor (Homo sapiens) (P10275 whole entry, looked up): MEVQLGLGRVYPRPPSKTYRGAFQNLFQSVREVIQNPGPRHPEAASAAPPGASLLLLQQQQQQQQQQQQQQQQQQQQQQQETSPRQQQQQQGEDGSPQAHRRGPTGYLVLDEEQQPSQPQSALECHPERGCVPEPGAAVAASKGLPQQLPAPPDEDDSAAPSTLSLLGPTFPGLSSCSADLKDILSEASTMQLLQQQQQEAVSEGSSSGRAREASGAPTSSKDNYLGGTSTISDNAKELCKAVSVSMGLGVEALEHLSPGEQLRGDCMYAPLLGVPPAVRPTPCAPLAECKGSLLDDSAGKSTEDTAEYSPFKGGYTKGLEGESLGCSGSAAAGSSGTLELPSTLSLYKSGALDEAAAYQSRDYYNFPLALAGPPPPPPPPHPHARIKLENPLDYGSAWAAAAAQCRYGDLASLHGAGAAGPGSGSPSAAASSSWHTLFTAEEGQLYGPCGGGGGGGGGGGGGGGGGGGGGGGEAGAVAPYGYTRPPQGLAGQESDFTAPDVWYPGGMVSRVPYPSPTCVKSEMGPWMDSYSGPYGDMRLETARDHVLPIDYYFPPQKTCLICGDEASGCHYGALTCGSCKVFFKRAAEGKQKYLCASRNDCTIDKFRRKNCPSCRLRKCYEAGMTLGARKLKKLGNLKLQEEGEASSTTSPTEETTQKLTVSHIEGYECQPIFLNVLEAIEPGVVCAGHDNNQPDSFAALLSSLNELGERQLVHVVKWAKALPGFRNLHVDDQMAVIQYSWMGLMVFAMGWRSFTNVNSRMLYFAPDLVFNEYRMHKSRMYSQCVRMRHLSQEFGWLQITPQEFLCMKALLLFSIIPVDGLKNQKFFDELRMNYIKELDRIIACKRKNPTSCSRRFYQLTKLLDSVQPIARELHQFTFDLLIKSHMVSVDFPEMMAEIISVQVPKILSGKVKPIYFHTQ
Sequence of Estrogen receptor beta (Homo sapiens) (Q92731 whole entry, looked up): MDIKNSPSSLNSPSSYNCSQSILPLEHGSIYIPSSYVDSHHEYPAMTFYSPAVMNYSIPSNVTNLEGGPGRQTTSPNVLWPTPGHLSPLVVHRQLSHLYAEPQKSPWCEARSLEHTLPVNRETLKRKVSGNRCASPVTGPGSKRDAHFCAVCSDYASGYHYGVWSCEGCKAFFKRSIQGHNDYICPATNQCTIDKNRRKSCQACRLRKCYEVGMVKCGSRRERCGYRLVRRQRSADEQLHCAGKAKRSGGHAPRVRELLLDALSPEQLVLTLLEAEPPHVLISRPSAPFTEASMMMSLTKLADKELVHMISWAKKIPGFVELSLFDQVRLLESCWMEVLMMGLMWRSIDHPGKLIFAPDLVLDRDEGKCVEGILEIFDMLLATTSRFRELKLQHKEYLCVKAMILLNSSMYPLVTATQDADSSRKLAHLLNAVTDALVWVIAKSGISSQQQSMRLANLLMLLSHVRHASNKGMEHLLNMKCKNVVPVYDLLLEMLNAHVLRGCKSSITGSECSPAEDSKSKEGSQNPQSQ

[O-][n+]1ccccc1SSc1cccc[n+]1[O-]
active: Potency [1] 0.411 µM | Potency [2] 0.326 µM | Potency [3] 0.291 µM | Potency [4] 0.13 µM | Potency [6] 1.83 µM | Potency [8] 0.13 µM | Potency [9] 0.291 µM | Potency [11] 0.164 µM | Potency [12] 0.092 µM | Potency [14] 0.13 µM
inactive: Potency [5] | activity change, negative = cytotoxicity [7] 12.3% [at 19 µM] | activity change [10] -7.63% [at 18.9 µM, hits give high values] | activation [13] -7.58% [at 19 µM] | cAMP activity change [15] 5.78% [at 18.9 µM]

Oc1cc2ccccc2c2ccccc12
active: Potency [1] 21.7 µM | Potency [2] 19.3 µM | Potency [3] 10.9 µM | Potency [4] 15.4 µM | Potency [7] 24.3 µM | Potency [8] 4.33 µM | Potency [9] 6.86 µM | Potency [11] 4.86 µM | Potency [12] 5.45 µM | Potency [14] 7.7 µM
inactive: Potency [10] | Potency [13] | Potency [16]

CCCCCCCCCCCCCCCC(=O)OC[C@H](O)[C@H]1OC(=O)C(O)=C1O
inactive: Potency [1] | Potency [2] | Potency [3] | Potency [4] | Potency [5] | Potency [6] | Potency [7] | Potency [8] | Potency [10] | Potency [11] | Potency [17] | Potency [13] | outcome [15] | Potency [18]
active: Potency [12] 43.3 µM

CCCCN1CCCC[C@H]1C(=O)Nc1c(C)cccc1C
inactive: Potency [1] | Potency [2] | Potency [3] | Potency [4] | Potency [5] | Potency [6] | Potency [7] | Potency [8] | Potency [9] | Potency [10] | Potency [11] | Potency [19] | Potency [17] | Potency [12] | Potency [13] | Potency [16] | outcome [15]

O=c1[nH]sc2cc(Cl)ccc12
inactive: Potency [1] | Potency [2] | Potency [4] | Potency [6] | Potency [7] | Potency [9] | Potency [10] | Potency [11] | Potency [17] | Potency [13] | Potency [16] | outcome [15] | Potency [18]
active: Potency [3] 0.001 µM | Potency [12] 11.9 µM

O=C1CCCc2c1cc1ccc3cccc4ccc2c1c34
inactive: Potency [1] | Potency [2] | Potency [4] | Potency [6] | Potency [8] | Potency [10] | Potency [11] | Potency [13] | Potency [14] | Potency [16] | outcome [15] | Potency [18]
active: Potency [3] 9.81 µM | Potency [12] 31 µM

NNC(=O)c1cccc(C(=O)NN)c1
inactive: Potency [1] | Potency [2] | Potency [3] | Potency [4] | Potency [6] | Potency [7] | Potency [8] | Potency [10] | Potency [11] | Potency [17] | Potency [13] | Potency [14] | Potency [16]

— PubChem BioAssay (Tox21)
